The source made the active and inactive calls. A call without a number means that no potency is given here. The call rests on the fitted dose curve.
target: Muscarinic acetylcholine receptor M1 (Homo sapiens) (UniProt P11229); test: Cholinergic receptor muscarinic 1 (CHRM1) small molecule agonists, cell-based qHTS assay (AID 1963589); settings: CHRM1-CHO cells, agonist mode, calcium flux fluorescence; series mostly up to 76.8 µM; further: nearly all actives have a fitted effect of over 35% in size
Sequence (P11229 whole entry, looked up): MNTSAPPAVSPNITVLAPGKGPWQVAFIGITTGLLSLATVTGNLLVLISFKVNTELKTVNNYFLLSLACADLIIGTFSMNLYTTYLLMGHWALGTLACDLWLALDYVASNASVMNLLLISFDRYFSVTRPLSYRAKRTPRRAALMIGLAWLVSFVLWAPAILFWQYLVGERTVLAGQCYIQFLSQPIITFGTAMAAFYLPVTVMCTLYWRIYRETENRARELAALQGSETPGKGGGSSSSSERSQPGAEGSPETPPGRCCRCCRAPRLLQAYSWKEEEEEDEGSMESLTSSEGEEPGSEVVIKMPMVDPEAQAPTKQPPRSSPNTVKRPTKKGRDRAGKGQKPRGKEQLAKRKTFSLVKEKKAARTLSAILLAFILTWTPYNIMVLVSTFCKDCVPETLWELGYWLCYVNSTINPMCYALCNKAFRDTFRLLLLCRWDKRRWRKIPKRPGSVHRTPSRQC
Description: National Center for Advancing Translational Sciences [NCATS]
Division of Preclinical Innovation [DPI]
U.S. Environmental Protection Agency [EPA]
National Institutes of Environmental Health Sciences [NIEHS]
National Toxicology Program [NTP]
U.S. Food and Drug Administration [FDA]
The CHRM1 is a muscarinic receptor. This receptor plays a crucial role in learning and memory processes and has long been identified as a promising therapeutic target for the improvement of cognitive decline in Alzheimer's disease (AD). The CHRM1-CHO cell line stably expressing human muscarinic acetylcholine receptor M1 (CHRM1) can be used for screening agonists and antagonists of interactions between CHRM1 and its ligands. The CHRM1-CHO Calcium Flux Assay is a homogeneous fluorescence-based assay for detecting the intracellular calcium level using FDSS kinetic plate reader system.
CHRM1-CHO cells were dispensed at 1000 cells/3uL/well in 1536-well black-clear bottom plates using a Multidrop Dispenser. After the assay plates were incubated at a 37 C/5% CO2 incubator for 18 h, 3 uL of Dye Loading Buffer was transferred to the assay plate by a Flying Reagent Dispenser. The assay plates were incubated at 37 C for 1h. For agonist mode, 23 nL of compounds dissolved in DMSO, positive controls or DMSO only was transferred to the assay plate by a pin tool. […] Each test compound was measured at 15 concentrations in three independent runs.
Potency means the concentration at half of the fitted maximal effect.

Row | Structure (SMILES) | Potency
1 | CCCCCCCCCCCCOCC1CO1 (stereo not given) | inactive
2 | Cc1ccc(C(=O)C(=O)O)cc1C | inactive
3 | CO[Si](CCCNCCN)(OC)OC | inactive
4 | N[C@H]1C(O)O[C@H](CO)[C@@H](O)[C@@H]1O (stereo not given in full) | inactive
5 | Cc1cc(C)c(S(=O)(=O)O)cc1N=Nc1cc(S(=O)(=O)O)c2ccccc2c1O | inactive
6 | CO/N=C(/C(=O)N[C@@H]1C(=O)N2C(C(=O)O)=C(COC(N)=O)CS[C@H]12)c1ccco1 | inactive
7 | CC(C)c1ccc2c(C(C)C)cc(C(C)C)c(S(=O)(=O)O)c2c1 | inactive
8 | Cc1cc(OCCOCC[N+](C)(C)Cc2ccccc2)ccc1C(C)(C)CC(C)(C)C | inactive
9 | c1ccc2cnncc2c1 | inactive
10 | CCCCOC(=O)C(C)OC(=O)CCC (stereo not given) | inactive
11 | CCCCCCN | inactive
12 | C=C[C@H]1CN2CC[C@H]1C[C@H]2[C@H](O)c1ccnc2ccc(OC)cc12 | inactive
13 | CC(O)C(C)O (stereo not given) | inactive
14 | CCC(=O)OC | inactive
15 | O=C1CCN(c2ccccc2)N1 | inactive
16 | C=C(C)[C@H]1CC=C(C)C(=O)C1 | inactive
17 | CCCOCCO | inactive
18 | C[C@]12CC[C@H]3[C@@H](CCC4=CC(=O)CC[C@@]43C)[C@@H]1CC[C@@H]2C(=O)CO | inactive
19 | CC(=O)O[C@@H]1C[C@@H]2CC[C@@]1(C)C2(C)C | inactive
20 | CC(=O)c1cccc([N+](=O)[O-])c1 | inactive

Row | Structure (SMILES) | Potency
21 | CC(C)CNCC(C)C | inactive
22 | c1ccc2c(c1)Oc1ccccc1S2 | inactive
23 | OCC(CO)(CO)CO | inactive
24 | C[Si]1(C)O[Si](C)(C)O[Si](C)(C)O[Si](C)(C)O[Si](C)(C)O1 | inactive
25 | CNC1(C)C2CCC(C2)C1(C)C (stereo not given) | inactive
26 | Cc1ccc(S(N)(=O)=O)cc1 | inactive
27 | Cc1c(I)c(=O)n(-c2ccccc2)n1C | 37.9 nM (active)
28 | Cc1ccccc1OCC1CO1 (stereo not given) | inactive
29 | CCCCC/C=C/C=C/C=O | inactive
30 | C=C(C)C(=O)NCCC[N+](C)(C)C | inactive
31 | NC/C=C/C(=O)O | inactive
32 | Cc1ccc(CO)cc1 | inactive
33 | CC(C)C(=O)c1ccccc1 | inactive
34 | CC(C)C(=O)OC(=O)C(C)C | inactive
35 | CCCCCCCCCCCC[N+](C)(C)CCCS(=O)(=O)[O-] | inactive
36 | O=C(O)/C=C/C(=O)O | inactive
37 | CCCCCC(C)=O | inactive
38 | CCCCCC1CCC(=O)O1 (stereo not given) | inactive
39 | O=C(Nc1ccc(Cl)cc1)Nc1ccc(Cl)c(Cl)c1 | inactive
40 | C=CC(C)(O)CC/C=C(\C)CCC=C(C)C (stereo not given) | inactive
